Compounds without any hit were thinned out: in the full panel of roughly 79,000, 15% have a hit. Values without a mark were called inactive. The source made the active and inactive calls. Rule as the data show it: active = growth inhibition above about 70%; inactive = the rest.

10 compounds from PubChem BioAssay (NCI) can be followed below.

Test [1] can be described thus: NCI Yeast Anticancer Drug Screen. Data for the rad50 strain (AID 155).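 Also: 0% = growth of vehicle-only cultures of the same strain.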 The following applies: S. cerevisiae rad50 strain growth inhibition, hits give high values. The essentials: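 Growth of the mutant yeast was measured after compound exposure and referenced to vehicle-treated cultures.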
Test [2] can be described thus: NCI Yeast Anticancer Drug Screen. Data for the mec2-1 strain (AID 157). The following applies: S. cerevisiae mec2-1 strain, hits give high values. The essentials:
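Growth inhibition is read against vehicle-treated controls after compound exposure of the mec2-1 yeast strain, which is defective in DNA damage repair or cell cycle control.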

Test [3] is described as follows: NCI Yeast Anticancer Drug Screen. Data for the sgs1 mgt1 strain (AID 161).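 Also: 0% = growth of cultures given vehicle only.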 The note with it: S. cerevisiae sgs1 mgt1 strain, hits give high values. The essentials: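 Growth of a repair-deficient yeast mutant was monitored after compound treatment and expressed as inhibition relative to vehicle-treated cultures.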
A short description of test [4]: NCI Yeast Anticancer Drug Screen. Data for the cln2 rad14 strain (AID 165).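 Also: 0% = growth equal to vehicle treated cultures.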 The following applies: S. cerevisiae cln2 rad14 strain, hits give high values. The essentials:
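Growth inhibition, relative to vehicle-treated controls, is the read-out. The test organism is a yeast strain with defined genetic alterations, cln2 rad14.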

A short description of test [5]: NCI Yeast Anticancer Drug Screen. Data for the bub3 strain (AID 167). The note with it: S. cerevisiae bub3 mutant strain, hits give high values. The essentials: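 Whole-cell yeast assay. The mutant strain was incubated with compounds, and growth inhibition was determined by comparison with vehicle-treated cells.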
Test [6] can be described thus: NCI Yeast Anticancer Drug Screen. Data for the mlh1 rad18 strain (AID 175). The note with it: S. cerevisiae mlh1 rad18 strain growth inhibition, hits give high values. The essentials: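 Cells of a genetically altered yeast strain, deficient in DNA damage repair, were treated with compound. Their growth was then compared with that of vehicle-treated cultures to give inhibition.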

[7] abbreviates: at 5.0 µM (retest, dose inferred, filed as 0.5).
Setting [8] is: at 50.0 µM (retest, dose inferred, filed as 5.0).

With `C[Si](C)(c1ccccc1)C1CC(=O)CC(=O)C1`, the growth inhibition in test [1] (setting [7]) is 41%; in test [1] (setting [8]), 54%; in test [1] (at 50.0 µM), 49.9%; in test [2] (setting [7]) it was 26%; in test [2] (setting [8]), 65%; in test [2] (at 50.0 µM), 55.2%. Also, the growth inhibition was 47% in test [3] (setting [7]); 50% in test [3] (setting [8]); 69.5% in test [3] (at 50.0 µM); 29% in test [4] (setting [7]); 39% in test [4] (setting [8]); 65.1% in test [4] (at 50.0 µM). The growth inhibition in test [5] (setting [7]) is 38%; in test [5] (setting [8]), 53%; in test [5] (at 50.0 µM), 56%; in test [6] (setting [7]), 44%; in test [6] (setting [8]), 63%; in test [6] (at 50.0 µM), 48.8%.

Consider `O=[N+]([O-])c1cc2cccnc2c2ncccc12`, for which the growth inhibition in test [1] (setting [7]) is -8%; in test [1] (setting [8]), -15%; in test [1] (at 50.0 µM), 63%; in test [2] (setting [7]) it was -43%; in test [2] (setting [8]), -18%; in test [2] (at 50.0 µM), 41.1%. In addition, the growth inhibition in test [3] (setting [7]) was -5%; in test [3] (setting [8]), 20%; in test [3] (at 50.0 µM), 81.2% (active); in test [4] (setting [7]), -8%; in test [4] (setting [8]) it was 21%; in test [4] (at 50.0 µM), 62.2%. The growth inhibition in test [5] (setting [7]) was -21%; in test [5] (setting [8]) it was -86%; in test [5] (at 50.0 µM), 34.4%; in test [6] (setting [7]), 4%; in test [6] (setting [8]), 22%; in test [6] (at 50.0 µM), 76.2% (active).

On to `C=C1C(=O)O[C@H]2[C@H](OC(C)=O)[C@@H](C)CCC/C(C)=C/CC[C@@]3(C)O[C@@H]3C[C@@H]12`, for which the growth inhibition in test [1] (setting [7]) is 14%; in test [1] (setting [8]), 99% (active); in test [1] (at 50.0 µM), 91.9% (active); in test [2] (setting [7]) it was 17%; in test [2] (setting [8]), 99% (active); in test [2] (at 50.0 µM), 94.2% (active). Besides, the growth inhibition in test [3] (setting [7]) was 20%; in test [3] (setting [8]), 98% (active); in test [3] (at 50.0 µM), 92.8% (active); in test [4] (setting [7]) it was 3%; in test [4] (setting [8]), 95% (active); in test [4] (at 50.0 µM), 91.1% (active). Also, the growth inhibition is 3% in test [5] (setting [7]); 98% (active) in test [5] (setting [8]); 93% (active) in test [5] (at 50.0 µM); 22% in test [6] (setting [7]); 99% (active) in test [6] (setting [8]); 92.3% (active) in test [6] (at 50.0 µM).

As to `COc1ccc(NC(=O)CCC(=O)CC(=O)c2ccncc2)cc1`, the growth inhibition was -9% in test [1] (setting [7]); 3% in test [1] (setting [8]); 3.5% in test [1] (at 50.0 µM); 4% in test [2] (setting [7]); -2% in test [2] (setting [8]); -8.65% in test [2] (at 50.0 µM). The growth inhibition was 2% in test [3] (setting [7]); -9% in test [3] (setting [8]); -6.25% in test [3] (at 50.0 µM); -5% in test [4] (setting [7]); 2% in test [4] (setting [8]); 41.2% in test [4] (at 50.0 µM). In addition, the growth inhibition in test [5] (setting [7]) was -2%; in test [5] (setting [8]) it was 1%; in test [5] (at 50.0 µM) it was 3.25%; in test [6] (setting [7]), -1%; in test [6] (setting [8]), -5%; in test [6] (at 50.0 µM), -14.6%.

`N=C(N)c1ccc2oc3ccc(C(=N)N)cc3c(=O)c2c1`: the growth inhibition in test [1] (setting [7]) was 8%; in test [1] (setting [8]) it was 65%; in test [1] (at 50.0 µM), 57.8%; in test [2] (setting [7]), 3%; in test [2] (setting [8]), 70% (active); in test [2] (at 50.0 µM), 29.9%. In addition, the growth inhibition in test [3] (setting [7]) was 21%; in test [3] (setting [8]), 76% (active); in test [3] (at 50.0 µM), 65.5%; in test [4] (setting [7]), 11%; in test [4] (setting [8]), 65%; in test [4] (at 50.0 µM), 71.8% (active). For the same compound, the growth inhibition in test [5] (setting [7]) is -4%; in test [5] (setting [8]), 76% (active); in test [5] (at 50.0 µM) it was 38%; in test [6] (setting [7]) it was 10%; in test [6] (setting [8]), 77% (active); in test [6] (at 50.0 µM), 73.4% (active).

As for `Cc1ccsc1/C=N/Nc1ccc2ccccc2n1`, the growth inhibition in test [1] (setting [7]) was 30%; in test [1] (setting [8]) it was 72% (active); in test [1] (at 50.0 µM), 78% (active); in test [2] (setting [7]) it was 20%; in test [2] (setting [8]), 74% (active); in test [2] (at 50.0 µM), 59.5%. In addition, the growth inhibition in test [3] (setting [7]) is 44%; in test [3] (setting [8]), 97% (active); in test [3] (at 50.0 µM), 86.8% (active); in test [4] (setting [7]) it was 47%; in test [4] (setting [8]) it was 91% (active); in test [4] (at 50.0 µM), 50.6%. The growth inhibition was 42% in test [5] (setting [7]); 95% (active) in test [5] (setting [8]); 79% (active) in test [5] (at 50.0 µM); 25% in test [6] (setting [7]); 84% (active) in test [6] (setting [8]); 23.4% in test [6] (at 50.0 µM).

For `CC1=C(C(=O)Nc2ccccc2)C(c2cccc([N+](=O)[O-])c2)C(C(=O)Nc2ccccc2)=C(C)N1`, the growth inhibition was 4% in test [1] (setting [7]); 30% in test [1] (setting [8]); -7.95% in test [1] (at 50.0 µM); 1% in test [2] (setting [7]); 63% in test [2] (setting [8]); 26.1% in test [2] (at 50.0 µM). Further, the growth inhibition in test [3] (setting [7]) was 4%; in test [3] (setting [8]) it was 30%; in test [3] (at 50.0 µM), 19.1%; in test [4] (setting [7]) it was -2%; in test [4] (setting [8]), 24%; in test [4] (at 50.0 µM), 4.75%. The growth inhibition in test [5] (setting [7]) was 6%; in test [5] (setting [8]) it was 75% (active); in test [5] (at 50.0 µM), 35.4%; in test [6] (setting [7]), -7%; in test [6] (setting [8]) it was 24%; in test [6] (at 50.0 µM), 18.9%.

On to `C/C=c1/[nH]c(=O)/c(=C\c2ccccc2)[nH]c1=O`, for which the growth inhibition was -3% in test [1] (setting [7]); 9% in test [1] (setting [8]); 11.3% in test [1] (at 50.0 µM); 2% in test [2] (setting [7]); -1% in test [2] (setting [8]); -3.8% in test [2] (at 50.0 µM). For the same compound, the growth inhibition in test [3] (setting [7]) was -2%; in test [3] (setting [8]), 2%; in test [3] (at 50.0 µM), -5.45%; in test [4] (setting [7]), 3%; in test [4] (setting [8]) it was -2%; in test [4] (at 50.0 µM), 24.6%. Also, the growth inhibition in test [5] (setting [7]) was -2%; in test [5] (setting [8]), -4%; in test [5] (at 50.0 µM), -7.35%; in test [6] (setting [7]), 24%; in test [6] (setting [8]), 1%; in test [6] (at 50.0 µM) it was 4.35%.

As to `O=C1CC(c2ccccc2)C(=O)N2C(=O)CC(c3ccccc3)C(=O)N12` (stereo not given), the growth inhibition was 1% in test [1] (setting [7]); 28% in test [1] (setting [8]); 42.2% in test [1] (at 50.0 µM); 2% in test [2] (setting [7]); 3% in test [2] (setting [8]); 7.6% in test [2] (at 50.0 µM). Besides, the growth inhibition is -5% in test [3] (setting [7]); 8% in test [3] (setting [8]); 1.35% in test [3] (at 50.0 µM); -5% in test [4] (setting [7]); -9% in test [4] (setting [8]); -27.1% in test [4] (at 50.0 µM). The growth inhibition was 0% in test [5] (setting [7]); 28% in test [5] (setting [8]); 71.5% (active) in test [5] (at 50.0 µM); 2% in test [6] (setting [7]); -7% in test [6] (setting [8]); 45.8% in test [6] (at 50.0 µM).

Take `Cc1c(CCl)c(=O)oc2c(C)c3occ(CCl)c(=O)c3cc12`: the growth inhibition is 6% in test [1] (setting [7]); 12% in test [1] (setting [8]); 80.1% (active) in test [1] (at 50.0 µM); 20% in test [2] (setting [7]); 31% in test [2] (setting [8]); 82.5% (active) in test [2] (at 50.0 µM). Besides, the growth inhibition in test [3] (setting [7]) is 17%; in test [3] (setting [8]), 42%; in test [3] (at 50.0 µM), 84.5% (active); in test [4] (setting [7]) it was 41%; in test [4] (setting [8]) it was 60%; in test [4] (at 50.0 µM) it was 85.4% (active). Besides, the growth inhibition in test [5] (setting [7]) is 28%; in test [5] (setting [8]), 57%; in test [5] (at 50.0 µM) it was 87.5% (active); in test [6] (setting [7]) it was 29%; in test [6] (setting [8]), 67%; in test [6] (at 50.0 µM) it was 77.7% (active).
